Here are results for 40 molecules from PubChem BioAssay (NCATS).

Molecules are shown by their SMILES. Records with an inconclusive call do not appear. Active and inactive are the calls of the source. Calls come from the whole dose curve; as a rule, active = well fitted inhibition curve with a large enough effect; inconclusive = small, poorly fitted or top-dose-only effect; inactive = no such curve, though single readings can be large or run the other way.
% is set by controls: 0 for no effect and ±100 for the full control effect; potency is the fitted concentration of half-maximal effect.

The target of this assay is Cytochrome P450 3A7 (Homo sapiens) (UniProt P24462). Description: Cytochrome P450 family 3 subfamily A member 7 (CYP3A7) small molecule antagonists: luciferase biochemical qHTS assay (AID 1963596). Note: nearly all actives have a fitted effect of over 40% in size. The note with it: P450-Glo CYP3A7 enzyme luminescence, 1 h; series mostly up to 57.4 µM; activity change, negative = inhibition: at the top concentration. The text has this: National Center for Advancing Translational Sciences [NCATS] Assay Overview: Cytochrome P450 (CYP) enzymes are membrane-bound hemeproteins that play a key role in metabolism of drugs and xenobiotics. The CYP3A subfamily is the most abundant, representing 30% of the total adult hepatic CYP content, whereas CYP3A7 is found predominantly in human fetal liver and accounts up to 50% of the total fetal hepatic CYP content. Testing the effect of chemicals on CYP isozymes is useful to minimize the adverse drug reactions and toxicities in the drug development process. Chemicals were tested for their effect on CYP enzyme activities by using P450-Glo (TM) screening systems (Promega Corporation, Madison, WI). These systems provide a luminescent method containing proluciferin substrates and are converted to luciferin products by CYP isozymes. The luciferin products formed are detected with a luciferin detection reagent, and the amount of light produced is proportional to CYP activity. P450-Glo (TM) CYP3A7 screening system (Catalog. No. V8812) was used to detect the compounds that interfere with CYP3A7 activity. The positive control compound used for CYP3A7 assay is ketoconazole (Sigma-Aldrich, St. Louis, MO).
Cytochrome P450 3A7 (Homo sapiens), sequence (P24462 whole entry, looked up): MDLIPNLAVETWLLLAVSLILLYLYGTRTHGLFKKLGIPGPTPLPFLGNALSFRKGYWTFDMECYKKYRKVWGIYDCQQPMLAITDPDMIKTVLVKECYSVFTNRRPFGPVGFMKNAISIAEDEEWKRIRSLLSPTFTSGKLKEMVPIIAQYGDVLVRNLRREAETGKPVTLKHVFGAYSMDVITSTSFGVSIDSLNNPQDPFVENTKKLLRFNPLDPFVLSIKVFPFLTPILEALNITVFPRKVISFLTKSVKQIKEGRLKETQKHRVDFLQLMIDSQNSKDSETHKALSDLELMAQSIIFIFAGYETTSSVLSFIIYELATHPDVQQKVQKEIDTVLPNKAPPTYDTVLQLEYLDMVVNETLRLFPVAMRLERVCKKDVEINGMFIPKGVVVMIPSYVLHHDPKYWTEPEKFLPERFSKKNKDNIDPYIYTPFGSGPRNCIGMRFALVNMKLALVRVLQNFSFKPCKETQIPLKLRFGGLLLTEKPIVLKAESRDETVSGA
Assay Protocol Summary: Two ul of enzyme-substrate mix was dispensed into medium binding white/solid 1536-well plates (Greiner Bio-One North America Inc., Monroe, NC) using a Flying Reagent Dispenser (FRD, Aurora Discovery, San Diego, CA). Compounds dissolved in DMSO, and positive control (ketoconazole) were transferred to the assay plates at 23 nl using a Pintool station (Wako, San Diego, CA). The assay plates were incubated at room temperature for 10 min. Then 2 ul of NADPH regeneration solution was added to each well of the assay plates using an FRD and incubated at room temperature for 1 h. The reaction was stopped by adding 4 ul of detection reagent using an FRD and after 20 min incubation at room temperature the luminescence signal was measured using a ViewLux plate reader (Perkin Elmer, Shelton, CT). Data were expressed as relative luminescence units.
On the technique in general: qHTS replaces the single test concentration by a dilution series.
Regarding `O=C(O)c1cc(=O)c2ccccc2o1`, the “activity change, negative = inhibition” value is -2.17% (inactive).
In the case of `CC(=O)N1CCN(NC(=O)c2ccc(F)cc2)CC1`, the “activity change, negative = inhibition” value was -5.56% (inactive).
As for `Nc1nc(=O)n([C@@H]2CS[C@H](CO)O2)cc1F`, the “activity change, negative = inhibition” value is 3.71% (inactive).
Regarding `NC(=O)NC1N=C([O][Al])NC1=O` (stereo not given), the Potency was 12.3 µM (active).
As for `CC(=O)NCCCCCC(=O)O`, the “activity change, negative = inhibition” value was 27.2% (inactive).
Turning to `O=[N+]([O-])c1nccn1CO[C@@H](CO)[C@H](O)CO`, the “activity change, negative = inhibition” value was -6.18% (inactive).
Turning to `CN(C)C(=O)COC(=O)Cc1ccc(OC(=O)c2ccc(N=C(N)N)cc2)cc1`, the “activity change, negative = inhibition” value is -25.1% (inactive).
Turning to `CC1(C)NC(=O)N(c2ccc([N+](=O)[O-])c(C(F)(F)F)c2)C1=O`, the “activity change, negative = inhibition” value is -21.3% (inactive).
Consider `CC(C)(C)OC(=O)N1CCC(OCc2nc(-c3ccncc3)no2)CC1`, for which the “activity change, negative = inhibition” value is 0% (inactive).
Consider `C[C@H]1NCc2cc(-c3ccc4c(=O)c(C(=O)O)cn(C5CC5)c4c3OC(F)F)ccc21`, for which the “activity change, negative = inhibition” value was -10.6% [at 23.9 µM] (inactive).
As for `Cc1cc(Nc2ncc3cc(-c4c(Cl)cccc4Cl)c(=O)n(C)c3n2)ccc1F`, the “activity change, negative = inhibition” value is 0.0057% (inactive).
On the same count and under the same terms, as for `NCC1CCC(C(=O)Oc2ccc(CCC(=O)O)cc2)CC1` (stereo not given), the figure is 0.729% (inactive); as for `COc1ccc(C=CC(=O)Nc2ccccc2C(=O)O)cc1OC`, -26.7% (inactive).
For the molecule `Cc1ccc(Cn2c(SCc3ccc(C(=O)N4CCCCCC4)cc3)nc3ccncc32)cc1`, the “activity change, negative = inhibition” value was 4.01% (inactive).
Consider `CC(NC(CCc1ccccc1)C(=O)O)C(=O)N1C(=O)N(C)CC1C(=O)O` (stereo not given), for which the “activity change, negative = inhibition” value is -22.7% (inactive).
In the case of `CN(C)[C@@H]1C(=O)C(C(=O)NCN2CCCC2)=C(O)[C@@]2(O)C(=O)C3=C(O)c4c(O)cccc4[C@@](C)(O)C3C[C@@H]12` (stereo not given in full), the “activity change, negative = inhibition” value is -28.1% (inactive).
As to `CCCCOC(=O)NC(=O)C1c2ccccc2Oc2ccccc21`, the “activity change, negative = inhibition” value was 1.46% (inactive).
For the molecule `COc1ccccc1OCC1CNC(=O)O1` (stereo not given), the “activity change, negative = inhibition” value was 0.281% (inactive).
Take `CC(=O)NC(Cc1ccccc1)C(=O)O` (stereo not given): the “activity change, negative = inhibition” value is -13.4% (inactive).
For `COc1ccc(CCO[C@@H]2CCCC[C@H]2N2CC[C@@H](O)C2)cc1OC`, the “activity change, negative = inhibition” value was -14.5% (inactive).
With `O[C@@H]1CO[C@H]2[C@@H]1OC[C@@H]2O`, the “activity change, negative = inhibition” value is 4.87% (inactive).
As to `CN1CCN(C(=O)CN[C@@H]2C[C@H]2c2ccc(OCc3ccccc3)cc2)CC1`, the “activity change, negative = inhibition” value is 17.1% (inactive).
On to `C=C(C)Cn1c(SCC(=O)c2cccs2)nc2sc3c(c2c1=O)CCCC3`, for which the “activity change, negative = inhibition” value was 0% (inactive).
`Cc1nc(C)c(-c2ccc(C3CCC(CC(=O)O)CC3)cc2)nc1C(N)=O` (stereo not given): the “activity change, negative = inhibition” value was 0.244% (inactive).
With `CCn1nnnc1NCc1ccc(C(C)C)cc1`, the “activity change, negative = inhibition” value is 0% (inactive).
Turning to `NC(=O)c1ncn([C@@H]2O[C@H](CO)[C@@H](O)[C@H]2O)c1N`, the “activity change, negative = inhibition” value was 18.9% (inactive).
The same measure, in the same setting: as for `CCCCCCCCCCCCCCCC(=O)O`, the figure is -12.6% (inactive); as for `CCN(C)C(=O)Oc1cccc([C@H](C)N(C)C)c1`, -5.48% (inactive); as for `COC(=O)c1ccc(N2CCN(C)CC2)c(NC(=O)c2cccc(OC)c2)c1`, 0% (inactive).
Consider `C[C@@H](c1ncncc1F)[C@](O)(Cn1cncn1)c1ccc(F)cc1F`, for which the “activity change, negative = inhibition” value is 5.79% (inactive).
`COC(=O)c1cc(Cl)ccc1OC`: the “activity change, negative = inhibition” value is 19.7% (inactive).
`CCS(=O)(=O)c1ccc(OC)c(C(=O)OC)c1`: the “activity change, negative = inhibition” value is -0.836% (inactive).
Take `CCCCCCCCCCCCCCCCCC[N+](C)(C)CCC[Si](OC)(OC)OC`: the “activity change, negative = inhibition” value was -7.83% (inactive).
On to `CC1CCc2cc(F)cc3c(=O)c(C(=O)O)cn1c23` (stereo not given), for which the “activity change, negative = inhibition” value is -25.5% (inactive).
In the case of `NC(=O)c1ncn(C2OC(CO)C(O)C2O)n1` (stereo not given), the “activity change, negative = inhibition” value is -29.9% (inactive).
Turning to `CCCc1cc2c(N3CCN(C4=NCC(C)(C)S4)CC3)ncnc2s1`, the “activity change, negative = inhibition” value was 3.88% (inactive).
As to `O=C(NCC(=O)N1CCCC1)Nc1ccc2cnccc2c1`, the “activity change, negative = inhibition” value was 12% (inactive).
Same read-out and setting: the figure for `CNS(=O)(=O)c1ccccc1Nc1nc(Nc2ccc(N3CCN(C)CC3)cc2OC)ncc1Br` is 0% (inactive); for `O=C(O)P(=O)(O)O` it is 1.75% (inactive).
Consider `O=C1c2cccc3c2[C@H](CCC3)CN1[C@@H]1CN2CCC1CC2`, for which the “activity change, negative = inhibition” value is 4.6% (inactive).
